For this test, the target named is von Willebrand factor (VWF) (Homo sapiens, UniProt P04275 P04275:764-2813). The test is described as follows: filter; binding decreased. The note with it: tags: Haematologic Technologies Inc. (factor VIII free); label: 5'-32P; ssRNA; 2'-F pyrimidines. As to the method: Dissociation constants (Kd) of each truncate were determined using double-filter nitrocellulose filter binding assays (Pergolizzi et al, Blood 108:862-869 (2006)). All binding studies were performed in binding buffer F (20 mM HEPES, pH 7.4, 150 mM NaCl, 2 mM CaCl₂, and 0.1% BSA) at 37° C. Human purified VWF (with factor VIII and factor VIII free) was purchased from Haematologic Technologies Inc. (Essex Junction, VT) and used in the double-filter nitrocellulose filter binding assay to determine the Kd of individual clones. Briefly, RNA was dephosphorylated using bacterial alkaline phosphatase (Gibco BRL, Gaithberg, Md.) and end-labeled at the 5′ end with T4 polynucleotide kinase (New England Biolabs, Beverly, Mass.) and [γ³²P] ATP (Amersham Pharmacia Biotech, Piscataway, N.J.). Direct binding was performed by incubating ³²P—RNA with VWF in physiological buffer+1 mg/ml BSA at 37° C. for 5 min. The fraction of the nucleic acid-protein complex which bound to the nitrocellulose membrane was quantified with a phosphoimager (Molecular Dynamics, Sunnyvale, Calif.).
As for “GGGAGGACGAACUGCCCUCAGCUACUUUCAUGUUGCUGACGCACAGACGACUCGCUG”, the binding signal came out at 58 % Bmax.

Take “GGGAGGACGAUGCGGUGGACGAACUGCCCUCAGCUACUUUCAUGUUGCUGACGCACAGACGACUCGCUGAGG”: the binding signal was determined as 50 % Bmax.

For the sequence “GGGAGGACGAUGCGGUGGACGAACUGCCCUCAGCUACUUUCAUGUUGCUGACGCACAGACGACUCGCUG”, the binding signal was found to be 50 % Bmax.

On to “GGGAGGACGAUGCGGUGGACGAACUGCCCUCAGCUACUUUCAUGUUGCUGACGCACAGACAGC”, for which the binding signal was 36 % Bmax.

With “GGGAGGACGAUGCGGUGGACGAACUGCCCUCAGCUACUUUCAUGUUGCUGACGCACAGACGACUCG”, the binding signal came to 28 % Bmax.

The sequence “GGGAGGACGAUGCGGUGGACGAACUGCCCUCAGCUACUUUCAUGUUGCUGACGCACAGA” registered a binding signal of 22 % Bmax.

Turning to “GGGAGGAACUGCCCUCAGCUACUUUCAUGUUGCUGACGCACAGACGACUCGCUG”, the binding signal is 45 % Bmax.

The record behind these values is patent US20120264815, “REVERSIBLE PLATELET INHIBITION” (DUKE UNIVERSITY, published 2012).
